The campaign covered roughly 52,000 compounds. About 1,700 (3.3%) were called active. The sample holds actives, similar compounds and a random draw of the others, so the mix is not that of the screen. Cut-off read from the data, not from the text of the source: active = survival mostly below about 52% (no sharp cut-off); inactive = mostly above about 56%.
These compounds were tested on Wild type (assay: growth inhibition of S. aureus wild type versus tarO mutant, primary screen, teichoic acid synthesis inhibitors, RN4220, OD600 (AID 463173)). Conditions: S. aureus RN4220 wild type/DeltatarO growth, OD600, 18 h, stronger effect = lower value, screened at 18.75 µg/mL (by protocol).
`COc1ccc(OCC(=O)N(Cc2cccs2)c2ccc(OC)cc2)cc1` was tested, and the survival was 85% (inactive).
In the case of `CCOC(=O)c1cc(S(=O)(=O)Nc2ccc(OC(F)(F)F)cc2)[nH]n1`, the survival is reported as 87% (inactive).
With `COc1ccc(NC(=O)c2cn(-c3ccccc3)nc2-c2ccc(C)cc2)cc1` the survival was 93% (inactive).
For `CCCOc1ccc(-c2cccc(NS(=O)(=O)c3ccc(CC)cc3)c2)nn1`, the survival was 69% (inactive).
With `O=C(c1ccc(Cl)cc1)n1nc(-c2ccco2)nc1NCc1cccs1` the survival was 87% (inactive).
`COc1cccc(-c2cc(C(F)(F)F)nc(-n3nc(C)c(Br)c3C)n2)c1` was tested, and the survival was 80% (inactive).
`CC(=O)N1CCC(N(Cc2ccc(C)o2)C(=O)Nc2ccccc2F)CC1` was tested, and the survival was 85% (inactive).
With `Cc1ccc(CNC(=O)c2ccc(CSCc3ccccc3Cl)o2)cc1` the survival was 49% (inactive).
`Cc1ccc(/C=C/c2nc3ccccc3n2S(=O)(=O)c2ccc(Br)cc2)cc1` was tested, and the survival was 70% (inactive).
In the case of `CC(C)CCNC(=O)CCCN1C(=O)c2ccccc2Sc2ncccc21`, the survival is reported as 85% (inactive).
In the case of `Cc1ccc2c(c1)C(C)(c1ccccc1)CC(C)(C)N2C(=O)c1ccc(F)cc1` (configuration not stated), the survival is reported as -2% (active).
`Cc1ccc(-c2cnc(NC(=O)CCC(=O)N3CCCCC3)n2C)cc1` was tested, and the survival was 110% (inactive).
With `CCc1ccc(-c2nn(CC(=O)NC3CCCCC3)c3c2cnc2ccc(F)cc23)cc1` the survival was 68% (inactive).
In the case of `CCOc1ccc(NC(=O)Cn2c(=O)oc3cc(S(=O)(=O)NC4CCCC4)ccc32)cc1`, the survival is reported as 81% (inactive).
In the case of `Cc1cc(C)cc(NS(=O)(=O)c2ccc3c(c2)OCC(C(=O)N2CCCC2)O3)c1` (configuration not stated), the survival is reported as 78% (inactive).
`Cc1cccc(N2CCN(c3ncnc4c3nc3n4CCCCC3)CC2C)c1` (configuration not stated) was tested, and the survival was 75% (inactive).
For `COc1ccc(S(=O)(=O)c2cnc3ccc(Cl)cc3c2N2CCCCC2C)cc1` (configuration not stated), the survival was 23% (inactive).
In the case of `O=C(NCc1ccc(F)cc1)C1CCCCN1S(=O)(=O)c1ccc(F)cc1` (configuration not stated), the survival is reported as 0% (active).
With `Cc1ccc(C(=O)/C=C/c2cn(CC(O)CN3CCCCCC3)c3ccccc23)cc1` (configuration not stated) the survival was 28% (active).
In the case of `CCOC(=O)c1c(C)oc2nc(C)nc(N3CCN(c4ccc(OC)cc4)CC3)c12`, the survival is reported as 68% (inactive).
`Cc1cc(C)n2nc(-c3ccccc3)cc2n1` was tested, and the survival was 116% (inactive).
For `COc1cccc(-c2ccc3c(N)c(C(=O)c4ccc(Cl)cc4)sc3n2)c1`, the survival was 39% (inactive).
`CCCN(CCC)CC(O)Cn1cc(/C=C/C(=O)c2ccc(OC)cc2)c2ccccc21` (configuration not stated) was tested, and the survival was 1% (active).
With `COc1cc(C(c2nnnn2Cc2ccco2)N2CCN(C3CCCC3)CC2)cc(OC)c1OC` (configuration not stated) the survival was 107% (inactive).
In the case of `Cc1ccc(C)c(NC(=O)CSc2nnc(CNC(=O)c3ccccc3)n2-c2ccccc2)c1`, the survival is reported as 63% (inactive).
For `Cc1oc(-c2ccc(C(=O)NCCc3ccc(Cl)cc3)cc2)nc1CSc1ccccc1`, the survival was 59% (inactive).
With `CC(C)(C)OC(=O)N1CCC(c2c(C(=O)NCc3ccco3)cnn2-c2ccccc2)CC1` the survival was 75% (inactive).
With `Cc1ccc(CNC(=O)c2cc(-c3ccc(C)cc3)nc3n[nH]c(-c4cccc([N+](=O)[O-])c4)c23)cc1` the survival was 74% (inactive).
`Clc1cccc(CSc2nnc(C3CCNCC3)o2)c1` was tested, and the survival was 109% (inactive).
With `COc1ccccc1OCCn1c(C(C)Oc2ccccc2)nc2ccccc21` (configuration not stated) the survival was 76% (inactive).
`CCOC(=O)c1ccc(Nc2nc3nonc3nc2Nc2cccc(C)c2C)cc1` was tested, and the survival was 0% (active).
With `CCOC(=O)c1[nH]c(C)c(CCC(=O)Nc2ccccc2OCC)c1C` the survival was 84% (inactive).
`Cc1ccc2nc(SCc3nc(-c4ccccc4C)no3)[nH]c2c1` was tested, and the survival was 27% (inactive).
`COc1ccccc1C(=O)Nc1ccc(C(=O)OCc2cc(=O)n3ccsc3n2)cc1` was tested, and the survival was 72% (inactive).
For `COc1cc(OC)c(NC(=O)Cn2cnc3nc4c(cc3c2=O)CCCC4)cc1Cl`, the survival was -6% (active).
`O=C(CSc1c2c(nc3ccc(Cl)cc13)CCCC2)N1CCCCC1` was tested, and the survival was 29% (inactive).
`Cc1ccc(-n2ncc3c(NCCc4ccccc4)ncnc32)cc1` was tested, and the survival was 76% (inactive).
For `COc1ccc(/C=C/C(=O)Nc2ccc(Cl)c(Cl)c2)cc1`, the survival was 80% (inactive).
With `CCc1nnc2c(N3CCN(c4cccc(C(F)(F)F)c4)CC3)nc3ccccc3n12` the survival was 120% (inactive).
For `Cc1ccccc1Cc1c(C)nc2c(-c3ccccc3)c(C)[nH]n2c1=O`, the survival was -13% (active).
For `Nc1n[nH]c(N)c1N=Nc1ccc(Cl)cc1`, the survival was 107% (inactive).
For `COc1ccccc1-c1nc(S(=O)(=O)c2ccc(Cl)cc2)c(N2CCCCCC2)o1`, the survival was 70% (inactive).
For `CCOc1ccc(-n2c(SCC(=O)N3CCOCC3)nc3c([nH]c4ccccc43)c2=O)cc1`, the survival was -3% (active).
`CCOC(=O)C1CCN(c2cc(C)c(C#N)c3nc4ccccc4n23)CC1` was tested, and the survival was 99% (inactive).
With `O=C(c1ccccc1)N(Cc1ccco1)Cc1cccs1` the survival was 82% (inactive).
`Cn1cc(CN(C(=O)Nc2ccc(Cl)c(Cl)c2)C2CCCCC2)c2ccccc21` was tested, and the survival was 60% (inactive).
With `CC1CCN(C(=O)c2c(NC(=O)c3ccccc3Cl)sc3c2CCC(C(C)(C)C)C3)CC1` (configuration not stated) the survival was 2% (active).
With `CCN(CC)c1nc2c(S(=O)(=O)c3ccccc3)nnn2c2ccc(Cl)cc12` the survival was 9% (active).
With `CCS(=O)(=O)N1CC(=O)N(c2cc(C)ccc2C)C(C)(C(=O)NC2CCCCC2)C1` (configuration not stated) the survival was 59% (inactive).
With `COc1ccc(C2=CC(c3cccc(C)c3)n3nnnc3N2)cc1` (configuration not stated) the survival was 71% (inactive).
In the case of `COc1ccc(C(=O)NNc2ncnc3c2cnn3-c2ccc(C)c(Cl)c2)cc1`, the survival is reported as 73% (inactive).
For `CCc1cccc(C)c1Nc1c(-c2ccsc2)nc2ncccn12`, the survival was 66% (inactive).
For `O=C(Cn1c2ncccc2c(=O)n1-c1ccccc1)NCc1ccccc1`, the survival was 80% (inactive).
In the case of `CCOC(=O)C1CCCN(c2ncnc3c2nnn3C)C1` (configuration not stated), the survival is reported as 121% (inactive).
In the case of `Cc1ccc(-c2cn3c(n2)sc2cc(C(=O)NCCC4=CCCCC4)ccc23)c(C)c1`, the survival is reported as 100% (inactive).
With `COc1ccc(N2CCN(c3oc(/C=C/c4ccccc4OC)nc3C#N)CC2)cc1` the survival was 86% (inactive).
In the case of `CCc1ccccc1NC(=O)CSc1nnc2ccc3ccccc3n12`, the survival is reported as 80% (inactive).
In the case of `CCCCCN1C(C(=O)c2ccccc2)=C(NC(C)=O)c2ccccc2S1(=O)=O`, the survival is reported as 60% (inactive).
With `CC(C)(C)OC(=O)N1CCC(c2c(C(=O)NCc3cccs3)cnn2-c2ccc(F)cc2F)CC1` the survival was 81% (inactive).
In the case of `Cc1c(Cl)cccc1NC(=O)Nc1ccc2snnc2c1`, the survival is reported as 24% (active).
For `CCN(C(=O)Cn1c(C(=O)OC)cc2sccc21)c1cccc(C)c1`, the survival was 73% (inactive).
With `Cc1cccn2c(=O)c3cc(C(=O)NC(C)C)n(C)c3nc12` the survival was 82% (inactive).
In the case of `Cc1csc2nc(-c3cccc(NC(=O)C(C)C)c3)cn12`, the survival is reported as 80% (inactive).
In the case of `Cc1ccc(NC(=O)C2C3C=CC4(O3)C2C(=O)N(c2ccccc2F)C4C(=O)NC2CCCC2)cc1` (configuration not stated), the survival is reported as 84% (inactive).
In the case of `Cc1ccc(C)c(N2CCN(C(=O)C3CCN(S(=O)(=O)c4cn(C)cn4)CC3)CC2)c1`, the survival is reported as 75% (inactive).
In the case of `COCCCNc1cc(C)nc2ccccc12`, the survival is reported as 121% (inactive).
For `Cc1ccc(Nc2nc3nonc3nc2Nc2cccc(C(F)(F)F)c2)cc1Cl`, the survival was 0% (active).
`Fc1ccc(-n2ncc3c(NC4CCCCCC4)ncnc32)cc1` was tested, and the survival was 76% (inactive).
`CCC(C)(C)C(=O)Nc1nnc(COC)s1` was tested, and the survival was 122% (inactive).
With `CCc1ccccc1NC(=O)Cn1nc(C(F)(F)F)c2c1CCCC2` the survival was 84% (inactive).
`Cc1ccc(S(=O)(=O)c2nc(-c3ccc(Cl)cc3)oc2N2CCCCCC2)cc1` was tested, and the survival was 30% (inactive).
In the case of `CCc1nc2ccc(C(=O)N3CCN(c4ccccc4F)CC3)cc2nc1CC`, the survival is reported as 68% (inactive).
With `Cc1ccc(Cl)cc1NC(=O)COCc1cc(-c2ccco2)on1` the survival was 77% (inactive).
`O=C(NCc1ccccc1)C(=O)NCC(c1ccco1)S(=O)(=O)c1ccccc1` (configuration not stated) was tested, and the survival was 67% (inactive).
For `CCOc1ccccc1NC(=O)CN1C(=O)C2(SCC(=O)N2c2cccc(F)c2)c2ccccc21` (configuration not stated), the survival was 97% (inactive).
`O=C(c1ccc2c(Cl)c3c(nc2c1)CCCC3)N1CCN(c2cccc(Cl)c2)CC1` was tested, and the survival was 62% (inactive).
With `Cc1ccc(Nc2c3c(nc4nncn24)CCC3)cc1C` the survival was 76% (inactive).
In the case of `Cc1ccc(S(=O)(=O)C2(C(=O)Nc3ccc(C)c(Cl)c3)CC2)cc1`, the survival is reported as 4% (active).
For `O=Nc1c(O)n2c3c(cccc13)CCC2`, the survival was 124% (inactive).
`CCCCn1c(SCC(=O)N2CCCCCC2)nnc1-c1ccoc1C` was tested, and the survival was 98% (inactive).
`O=c1n(Cc2cccc(F)c2)c2ccccc2c2nc(-c3ccccc3)nn12` was tested, and the survival was 34% (inactive).
With `CCOc1ccccc1N(CC)C(=O)c1cc2ccc3cccnc3c2[nH]1` the survival was 74% (inactive).
With `CCCCc1ccc(Nc2ncnc3c2cnn3-c2ccc(C)cc2)cc1` the survival was -1% (active).
With `COc1ccccc1N1CCN(C(=O)CN2C(=O)COc3ccc(S(=O)(=O)N4CCC(C)CC4)cc32)CC1` the survival was 98% (inactive).
`O=C1N(Cc2ccccc2Cl)c2ccccc2C1(O)c1c[nH]c2ccccc12` (configuration not stated) was tested, and the survival was 84% (inactive).
With `COc1ccc(CNc2nc(-c3ccc(OC)cc3)cc(C(F)(F)F)n2)cc1` the survival was -5% (active).
`CCN1CCC(N(Cc2ccc(F)cc2)C(=O)Nc2ccc(C)c(F)c2)CC1` was tested, and the survival was 87% (inactive).

Source: PubChem BioAssay AID463173 (ICCB-Longwood Screening Facility, Harvard Medical School, 2010)
